# Test results published in PMC5540273 (PLoS ONE, 2017).
# Legend:
# [1] = system: T1, TIE2
# T1 construct: gene TEK
# [2] = system: TLK1
# [3] = system: TNIK
# [4] = system: WNK4
# [5] = system: TNK2
# [6] = system: T2, TRKA
# T2 construct: gene NTRK1
# [7] = system: T3, TRKC
# T3 construct: gene NTRK3
# [8] = system: TRPM6
# [9] = system: TSSK1B
# [10] = system: T4, YANK3
# T4 construct: gene STK32C
# [11] = system: T5, YSK1
# T5 construct: gene STK25
# [12] = system: TXK
# [13] = system: TYK2(JH1domain-catalytic)
# [14] = system: T6, VEGFR2
# T6 construct: gene KDR
# [15] = system: WEE2
# [16] = system: T7, YANK1
# T7 construct: gene STK32A
# 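Also: kd values determined as follow-up on hits from a single-replicate KINOMEscan panel screen.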
smiles,measurement,setting,value
NC(=O)c1nnc2ccccc2c1N,Kd,[1],> 10 µM
O=C(Nc1ccccc1)Nc1cccc(Oc2ccc3nccn3n2)c1,Kd,[1],> 10 µM
Cc1ccccc1-n1cnc2c(N)ncnc21 [SKF-97510],Kd,[2],> 10 µM
COc1ccc(Nc2nccc(-c3cccc(NC(=O)c4cc5cc(F)ccc5[nH]4)c3)n2)cc1 [GSK1229782],Kd,[3],0.82 µM
Cc1ccc(-c2cc(-c3c[nH]nc3-c3ccccn3)ccn2)cc1 [GW684088],Kd,[3],0.16 µM
same,Kd,[4],> 10 µM
Cc1ccc(C(=O)Nc2ccc(Nc3ccnc4cc(-c5ccccn5)ccc34)cc2O)cc1.Cl [GW440146],Kd,[5],0.12 µM
Cc1cc(-c2ccc3c(c2)CC[C@@H](N[C@@H](C)c2ccccc2)C3)cnc1N.Cl [GW412617],Kd,[6],2.5 µM
COc1cccc(NC(=O)NC2CCN(c3ccnc(Nc4ccc(F)cc4)n3)C2)c1 (centres unmarked) [GSK1379721],Kd,[7],0.31 µM
Cn1ccc2ncnc(Oc3ccc(Nc4nc5ccccc5[nH]4)cc3)c21,Kd,[8],> 10 µM
CS(=O)(=O)c1ccc(-c2nc3n(c2-c2ccncc2)CCC3)cc1 [SKF-105942],Kd,[9],> 10 µM
same,Kd,[10],> 10 µM
CCCc1ccc(S(=O)(=O)NC2CCN(c3ccnc(Nc4ccc(F)cc4)n3)C2)cc1 (centres unmarked) [GSK1379715],Kd,[9],> 10 µM
same,Kd,[10],> 10 µM
same,Kd,[11],> 10 µM
Cc1cccc(-c2cc(Nc3ccncc3)c3ccccc3n2)n1 [GSK223675],Kd,[12],> 10 µM
Cl.Oc1ccc(-c2nc(-c3ccccc3)[nH]c2-c2ccncc2)cc1 [SB-428218],Kd,[13],> 10 µM
Cc1csc(-c2nc(Nc3ccncc3)c3ccccc3n2)n1 [GW869640],Kd,[13],> 10 µM
Cn1ccc2ncnc(Oc3ccc(NC(=O)Nc4ccccc4)cc3)c21,Kd,[14],0.045 µM
CCn1c(-c2cccnc2O)nc2cnccc21 [SB-736715],Kd,[15],> 10 µM
Cn1cncc1-c1ccc2ncnc(Nc3ccc(OCc4ccccc4)cc3)c2c1 [GW320571],Kd,[16],> 10 µM
Nc1ncnc2[nH]c(-c3ccccc3)nc12 [AH5015],Kd,[16],> 10 µM
CCn1c(-c2ccccn2)nc2cnccc21 [SB-736398],Kd,[11],> 10 µM
